Screening data deposited in PubChem by National Center for Advancing Translational Sciences (NCATS).
ELG1 DNA repair = blocks ELG1-dependent DNA repair in HEK293T cells; HEK293T ELG1-luciferase reporter, luminescence, 16 h; DNA damage induced by 5-fluorouridine; Potency, µM (series often up to 46.1 µM), without a hit: at the highest dose activity change, negative = inhibition, most hits filed as inhibitors; 330,000 tested, 2.3% active; AID 504467; further: on the % scale 0 is the no-effect control and ±100 the full control effect; nearly all actives have a fitted effect of over 55% in size
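Step one: seed 2,000 cells per well. Step two: pin-transfer compound or DMSO alongside 5-fluorouridine. Step three: incubate 16 hr, 37 °C, 5% CO2. Step four: add ONE-Glo, wait 30 min, read luminescence.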
MCF10A rerep = induces DNA re-replication in MCF 10a normal breast cells; AID 624296; MCF 10A DNA re-replication, Hoechst nuclear intensity, 48 h; Potency, µM (titrated, usually from 46.1 µM), for inactives: at the top dose activity, positive = re-replication, most hits filed as activators; 350,000 tested, 2.9% active; further: % of control where 0% means no effect; nearly all actives have a fitted effect of over 50% in size
VP16 counter = inhibits Gal4-VP16 luciferase reporter, ROR gamma counter-screen | Drosophila S2 Gal4-VP16 UAS-luciferase, luminescence, 20 h | Potency, µM (top dose mostly 53.6 µM), for inactives: at the top dose activity, negative = inhibition, most hits filed as inhibitors | 310,000 tested, 3.5% active | AID 2546;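 further: Gal4-VP16 expression switched on by copper sulfate through the metallothionein promoter; on the % scale 0 is the no-effect control and ±100 the full control effect; nearly all actives have a fitted effect of over 50% in size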
SW480 rereplic = induces DNA re-replication in SW480 colon adenocarcinoma cells; SW480 DNA re-replication, Hoechst DNA content imaging, 48 h; 340,000 tested, 1.8% active; Potency, µM (highest dose often 46.1 µM), without a hit: top-dose re-replication activation, usual class: activators; further: % of control where 0% means no effect; nearly all actives have a fitted effect of over 55% in size
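Readout is total intensity of Hoechst-stained nuclei, excited at 405 nm and collected at 500-530 nm. Compound treatment lasted 48 hr at 37 C in 5% CO2 before staining.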
RORg inh = inhibitors of mouse ROR gamma transcriptional activity; P51450; Drosophila S2 Gal4-RORgamma UAS-luciferase reporter, 20 h; Potency, µM (highest dose often 53.6 µM), without a hit: at the top dose activity change, negative = inhibition, usual class: inhibitors; 310,000 tested, 5.4% active; further: on the % scale 0 is the no-effect control and ±100 the full control effect; nearly all actives have a fitted effect of over 60% in size
Target sequence (P51450 whole entry, looked up, the tested form may be a part): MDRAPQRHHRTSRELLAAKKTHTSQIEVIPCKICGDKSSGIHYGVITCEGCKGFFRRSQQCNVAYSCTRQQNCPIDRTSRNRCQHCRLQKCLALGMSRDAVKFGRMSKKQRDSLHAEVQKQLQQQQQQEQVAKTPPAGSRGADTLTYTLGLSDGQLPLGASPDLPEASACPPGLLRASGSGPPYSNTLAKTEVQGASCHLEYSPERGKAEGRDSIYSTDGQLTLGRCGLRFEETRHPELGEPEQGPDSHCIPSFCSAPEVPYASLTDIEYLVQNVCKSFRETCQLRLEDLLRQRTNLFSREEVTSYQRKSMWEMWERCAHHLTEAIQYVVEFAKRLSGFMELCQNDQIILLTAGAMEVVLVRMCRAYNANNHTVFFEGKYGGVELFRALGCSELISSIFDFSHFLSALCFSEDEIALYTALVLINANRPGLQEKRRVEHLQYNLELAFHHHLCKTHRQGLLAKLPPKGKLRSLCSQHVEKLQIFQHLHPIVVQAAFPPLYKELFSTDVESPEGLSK
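Stably transfected Drosophila Schneider cells are the test system, with ROR gamma fused to Gal4 and luciferase under UAS control; luminescence is read after 20 hr of 700 uM copper sulfate induction at ambient temperature.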
* hit, by the source's call; ! = a repeat was not active; [ ] = remark or other dose. In the library only some 10% were active in any assay of this set; here they are far more common. The call rests on the fitted dose curve; in most records, active means well fitted curve in the direction sought with a large enough effect; inconclusive means small, poorly fitted or top-dose-only effect, or another doubt; inactive means no such curve, though single readings can be large; an effect the other way counts as inactive or inconclusive. Potency means the concentration at half of the fitted maximal effect.

For COc1ccccc1NC(=O)Cc1csc(NC(=S)Nc2ccccc2)n1 the results were ELG1 DNA repair 9.2%, MCF10A rerep inconclusive, VP16 counter 3.16µM*, SW480 rereplic 2.59µM* and RORg inh 1.12µM*.
CCOC(=O)c1cc(NC(=O)Cc2ccc(S(=O)(=O)N3CCOCC3)s2)cc(C(=O)OCC)c1 was read as ELG1 DNA repair 6.51µM*, MCF10A rerep 2.6% and SW480 rereplic 3.3%.
For CCOC(=O)c1sc(CS(=O)(=O)c2ccc(Cl)cc2)nc1C the results were ELG1 DNA repair 16.1%, MCF10A rerep inconclusive, VP16 counter -13.2%, SW480 rereplic inconclusive and RORg inh 1.1%.
`O=C(Nc1nc(N2C(=O)c3ccccc3C2=O)n(-c2ccccc2)n1)c1ccc(F)cc1` gave ELG1 DNA repair 4.6%, MCF10A rerep -0.5%, VP16 counter inconclusive, SW480 rereplic -8.5% and RORg inh 10µM*.
COc1ccc(C(=O)CN2C(=O)c3ccccc3S2(=O)=O)cc1 was read as ELG1 DNA repair inconclusive, MCF10A rerep 0.7%, VP16 counter inconclusive, SW480 rereplic -10.0% and RORg inh 5.62µM*.
For COc1ccccc1N(CC(=O)N/N=C/c1c(O)ccc2ccccc12)S(C)(=O)=O the results were ELG1 DNA repair -16.4%, MCF10A rerep inconclusive, VP16 counter inconclusive, SW480 rereplic inconclusive and RORg inh 12.6µM*.
`CC(C)C(=O)NCCc1nc(-c2ccc(Cl)cc2)no1` gave MCF10A rerep 23.6% and SW480 rereplic -5.9%.
For COc1cccc(/C=N/NC(=S)NCCc2ccccc2)c1 the results were ELG1 DNA repair -0.5%, MCF10A rerep inconclusive, VP16 counter inconclusive, SW480 rereplic 14.7% and RORg inh 15.8µM*.
`CCSc1nnc(NS(=O)(=O)c2ccc(C)cc2)s1` gave ELG1 DNA repair 6.4%, MCF10A rerep -3.3%, VP16 counter -3.3%, SW480 rereplic -0.2% and RORg inh 20.6%.
`O=C(NC1CCN(C(=O)N2c3ccccc3Sc3ccccc32)CC1)c1ccccc1F` gave ELG1 DNA repair inconclusive, MCF10A rerep 28.1%, VP16 counter 3.55µM*, SW480 rereplic 15.6% and RORg inh inconclusive.
Cc1c(C(=O)N(C)Cc2nc3ccccc3c(=O)[nH]2)oc2ccccc12 was read as ELG1 DNA repair inconclusive, MCF10A rerep 10.3µM* and SW480 rereplic 16.4µM*.
`Cc1nc(Nc2ccc(Cl)cc2)c2nnn(Cc3ccccc3)c2n1` gave ELG1 DNA repair -1.4%, MCF10A rerep 23.1µM*, VP16 counter -2.8%, SW480 rereplic 11.3% and RORg inh 4.7%.
Screening COc1ccc(NC(=O)CN2CCN(C(=S)NC3CCCC3)CC2)cc1 returned ELG1 DNA repair -3.3%, MCF10A rerep -2.3%, VP16 counter -5.0%, SW480 rereplic -14.0% and RORg inh 0.9%.
`CC(=O)c1c(C)[nH]c(C(=O)NNC(=O)COc2ccc(Cl)cc2C)c1C` gave ELG1 DNA repair -11.1%, MCF10A rerep 7.08µM* and SW480 rereplic -20.0%.
`O=C(CN1CCCCC1)NC(=O)NC1CCCC1` gave ELG1 DNA repair 4.8%, MCF10A rerep 4.0%, VP16 counter -9.1%, SW480 rereplic -3.4% and RORg inh -9.4%.
`O=C(Nc1nc(-c2cccc3ccccc23)cs1)c1cnccn1` gave ELG1 DNA repair -0.4%, MCF10A rerep 18.4µM*, VP16 counter inconclusive, SW480 rereplic inconclusive and RORg inh 14.1µM*.
For [O-]C(=C(C(=S)Nc1cccc2ccccc12)[n+]1ccccc1)c1ccc2c(c1)OCCO2 the results were MCF10A rerep 23.1% and SW480 rereplic 14.6%.
Screening O=C(c1csnn1)N1CCC2(CCCN(Cc3cc(C(F)(F)F)cc(C(F)(F)F)c3)C2)CC1 returned VP16 counter -5.5% and RORg inh 25.9%.
Screening Cc1ccc(S(=O)(=O)N2C(=O)c3cccc4cccc2c34)cc1 returned ELG1 DNA repair inconclusive, MCF10A rerep 9.2µM*, VP16 counter -17.6%, SW480 rereplic inconclusive and RORg inh 22.1%.
Screening N#C/C(=N\Nc1ccc(S(=O)(=O)N2CCOCC2)cc1)C(N)=S returned ELG1 DNA repair inconclusive, MCF10A rerep -9.7%, VP16 counter -1.6%, SW480 rereplic 3.8% and RORg inh inconclusive.
Screening COc1ccccc1N1CCN(/N=C/c2cc([N+](=O)[O-])ccc2Cl)CC1 returned ELG1 DNA repair -29.8%, MCF10A rerep 0.581µM*, VP16 counter -8.4%, SW480 rereplic -79.4% and RORg inh 74.4%.
For S=C(NCc1ccco1)Nc1ccc(Cl)cn1 the results were ELG1 DNA repair -0.8%, MCF10A rerep 1.1%, VP16 counter 2.82µM*, SW480 rereplic 4.0% and RORg inh 2.51µM*.
Screening Cn1c(=O)[nH]c(=O)c2c1nc(N1CCCCCC1)n2CCSc1nc2ccccc2o1 returned ELG1 DNA repair 11.1%, MCF10A rerep 4.7%, VP16 counter -2.4%, SW480 rereplic -12.7% and RORg inh -17.7%.
Cc1cc(C)c(OCCCn2ccnc2)c(C)c1 was read as ELG1 DNA repair 3.1%, MCF10A rerep 15.2%, VP16 counter inconclusive, SW480 rereplic -22.2% and RORg inh 12.6µM*.
`Cc1ccccc1-n1nc(C(=O)c2cccs2)cc(-c2nc3ccccc3[nH]2)c1=N` gave ELG1 DNA repair 13µM*, MCF10A rerep 26.4%, VP16 counter 0.891µM*, SW480 rereplic inconclusive and RORg inh 0.708µM*.
For CSc1nc(N)c(NC(=O)c2ccc(Br)o2)c(=O)[nH]1 the results were ELG1 DNA repair -0.3%, MCF10A rerep inconclusive, VP16 counter -10.3%, SW480 rereplic -29.1% and RORg inh -12.6%.
CC(C)(C)C(=O)N1CCc2cc(-c3csc(N)n3)ccc21 was read as ELG1 DNA repair inconclusive, MCF10A rerep -1.4%, VP16 counter 10µM*, SW480 rereplic 13.0% and RORg inh 12.6µM*.
For Cc1ccc(C)c2nc(Cl)c(C3NC(=O)c4ccccc4N3)cc12 (stereo not given) the results were ELG1 DNA repair inconclusive, MCF10A rerep inconclusive, VP16 counter inconclusive, SW480 rereplic 2.9% and RORg inh 39.6%.
NNc1nncc2ccccc12 was read as MCF10A rerep -1.3%[20.6 µM], VP16 counter inconclusive, SW480 rereplic 0.0%[20.6 µM] and RORg inh 7.08µM*!.
Screening CCN(CC)S(=O)(=O)c1ccc(N2CCOCC2)c(NC(=O)CC2OC(=O)c3ccccc32)c1 (stereo not given) returned ELG1 DNA repair inconclusive, MCF10A rerep 8.4% and SW480 rereplic inconclusive.
